Compound activity as filed in PubChem.
Many of the other results were omitted from the sample, so hits are more common in it than they were.
Pf Dd2 growth = inhibitors of Plasmodium falciparum Dd2 growth; P. falciparum Dd2 growth, SYBR Green, 72 h; Potency, µM (series often up to 28.9 µM), for inactives: top-dose activity, negative = inhibition, actives largely listed as inhibitors; 120,000 tested, 4.3% active; AID 1347417; active = well fitted inhibition curve with a large enough effect;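 note: plate controls were DMSO vehicle for no effect and reference drug for full effect; nearly all actives have a fitted effect of over 65% in size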
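Infected erythrocytes (Dd2, 0.3% parasitemia, 2.5% hematocrit final) are added to compound in RPMI-1640/Albumax II medium, grown 72 h at 37C in low oxygen, then lysed with saponin/Triton-X containing SYBR Green and read by fluorescence.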
The depositor's hits bear a star; [ ] = dose if it differs, or a comment. Potency is the fitted concentration of half-maximal effect.

Screening COc1ccc(NC(=O)[C@@H]2C[C@@H](c3ccc(F)cc3)N([S+](=O)([O-])c3ccccc3)C2)cn1 returned Pf Dd2 growth -24%.
Screening COc1ccc(NC(=O)C2CCN(S(=O)(=O)c3cc(-c4noc(C)n4)ccc3C)CC2)cc1 returned Pf Dd2 growth 6.3µM*.
For COc1ccc(-c2cc3c(ccn3C)c(C(=O)NCCC(N)=O)n2)cc1OC the results were Pf Dd2 growth -9%[44.1 µM].
Cc1cccc(C(=O)N2CCCN(Cc3ccncc3)C(c3ccccc3)CC(=O)NCC2)c1 (configuration not stated) was read as Pf Dd2 growth 2.2µM*.
For O=C(CCc1ccc(O)cc1)N1CCC2(CCNCC2)CC1 the results were Pf Dd2 growth 14%.
CC1=C[C@@H](CNC(=O)COc2ccccc2)[C@H](C(C)C)C[C@H]1CC(=O)NCCN1CCOCC1 was read as Pf Dd2 growth inactive.
Screening Cc1cccc(-c2ccccc2C(=O)N2CCCC(CO)(Cc3ccccc3F)C2)c1 (configuration not stated) returned Pf Dd2 growth inactive.
`Cn1ccnc1-c1ccc(N2CC[C@@]3(O)CCN(S(C)(=O)=O)C[C@H]3C2)nn1` gave Pf Dd2 growth -8%.
For O=C(CCCCCn1c(=O)[nH]c2ccccc2c1=O)N1CCN(c2cccc(C(F)(F)F)c2)CC1 the results were Pf Dd2 growth -11%.
CNC(=O)[C@@H](c1ccccc1)N1CCC[C@H]1C(=O)NCCc1c[nH]c2ccccc12 was read as Pf Dd2 growth inactive.
Screening O=C(C1CCCC1)N1CC2(CCN(Cc3ccc(Cl)cc3)C2)Cc2ccccc21 (configuration not stated) returned Pf Dd2 growth 14µM*.
Cc1nc(C2(C)CCN(C(=O)CCc3nc4ccccc4[nH]3)CC2)no1 was read as Pf Dd2 growth 18%.
O=C(c1ccc2c(c1)OCO2)N1CCC(Cc2nc(-c3ccccc3)no2)CC1 was read as Pf Dd2 growth 5%.
Screening CCc1nnsc1C(=O)N1CCc2nc(NC)nc(C(=O)N3CCCC3)c2C1 returned Pf Dd2 growth -6%.
`CC(C)NC(=O)NC1CCCc2c1cnn2-c1ccc(F)cc1F` (configuration not stated) gave Pf Dd2 growth 4%.
Screening CCOCc1cc(CN2CCN(c3ccccc3OC)CC2)c(O)c2ncccc12 returned Pf Dd2 growth 2µM*.
CCCC1c2nccn2CCCN1C(=O)c1ccoc1C (configuration not stated) was read as Pf Dd2 growth -1%.
COC(=O)c1ccc(Cn2c(SCc3ccccc3F)nc3ccncc32)cc1 was read as Pf Dd2 growth -17%.
For CC(C)CC(=O)N1C[C@@H](Oc2cccnc2)C[C@H]1C(=O)NC1CC1 the results were Pf Dd2 growth 38%.
For Cc1ccc(C)c(S(=O)(=O)c2cn(Cc3ccccc3)c3cc(N4CCCC4)c(F)cc3c2=O)c1 the results were Pf Dd2 growth 10µM*.
`Cc1cccc(C(=O)N2CCC3(CC2)OCC(C(=O)NCC(C)C)N3C(=O)c2cccc(C)c2)c1` (configuration not stated) gave Pf Dd2 growth inactive.
COc1ccc(CN2CCC3(CC2)C(=NC2CCCCC2)NC(=O)N3c2cccc(OC)c2)cc1 was read as Pf Dd2 growth -15%.
CCOC(=O)N1CCc2c(sc(NCc3cc(OC)ccc3OC)c2C(=O)Nc2cc(OC)ccc2OC)C1 was read as Pf Dd2 growth 11µM*.
Screening COCC1CN(C)CC12CCN(Cc1ccncc1F)CC2 (configuration not stated) returned Pf Dd2 growth 19%.
`Cc1nn2c(c1-c1ccccc1Oc1ccccc1)N(CC1CC1)CCC2` gave Pf Dd2 growth inactive.
Cc1nc(C)c(C(=O)N2CCC3(CC2)CCC(O)(CN(C)C)CC3)s1 was read as Pf Dd2 growth -5%.
COc1ccc(CCNc2ncnc3c2c(-c2ccccc2)cn3-c2cccc(Cl)c2)cc1OC was read as Pf Dd2 growth 8.9µM*.
For COc1ccc(Cn2c(C(=O)O)c(CNCCc3ccco3)c3ccc(C)cc32)cc1 the results were Pf Dd2 growth -11%.
For O=C(C[C@@H]1CCNC[C@@H]1Cc1cc(CN2CCCCC2)on1)N1CCCCC1 the results were Pf Dd2 growth -25%[44.1 µM].
For O=C(c1nccs1)c1cccnc1N1CCNCC(O)C1 (configuration not stated) the results were Pf Dd2 growth -14%.
Screening CN(Cc1cc(C2CC2)n[nH]1)c1nccc(-c2cccnc2)n1 returned Pf Dd2 growth -25%.
`CCSc1nc(-c2ccccc2F)nc2c1Cc1c(CO)cnc(C)c1O2` gave Pf Dd2 growth 10%.
Screening COc1ccccc1Cn1cc(C(=O)c2ccc(F)cc2)c(=O)c2cc3c(cc21)OCO3 returned Pf Dd2 growth 5%.
`CC(C)C(=O)N1CCC(N2C(=O)C(O)C23CCCCC3)CC1` (configuration not stated) gave Pf Dd2 growth -2%.
Screening Cn1cc(S(=O)(=O)N2CCCCCC2)cc1C(=O)NCc1ccc(F)cc1 returned Pf Dd2 growth -5%.
CN(C)c1ncc2c(n1)C(C)(C(=O)NCCOc1ccccc1)CCC2 (configuration not stated) was read as Pf Dd2 growth -1%[44.1 µM].
For CC(C)c1ccc(NC(=O)N2CCN(c3ccc(Cl)c(Cl)c3)CC2)cc1 the results were Pf Dd2 growth 4%.
`CC1(C)[C@H]2CC[C@@H](CNC(=O)c3ccncc3)[C@@H]1C2` gave Pf Dd2 growth -12%[44.1 µM].
CCn1ncc(N2CCCC(CC(=O)NCc3ccc(F)cc3)C2)cc1=O (configuration not stated) was read as Pf Dd2 growth -22%.
For CN1CC2(CCCN(C(=O)c3ccc(OC(F)F)cc3)CC2)OC1=O (configuration not stated) the results were Pf Dd2 growth 7%.
Screening COc1ccc(-c2nnc(C[C@@H]3C[C@@H](C(C)C)[C@H](CNCc4ccncc4)C=C3C)o2)cc1 returned Pf Dd2 growth 4µM*.
For COc1ccc(-c2nc3c(c(=O)[nH]2)CCN(C(=O)COc2ccccc2C)C3)cc1 the results were Pf Dd2 growth inactive.
COc1cccc(NC(=O)CSc2nc3c([nH]c4ccccc43)c(=O)n2-c2cc(C)cc(C)c2)c1 was read as Pf Dd2 growth 8.9µM*.
For O=C(NCCc1cccs1)c1ccc(Cn2c(SCc3ccccc3)nc3cccnc32)cc1 the results were Pf Dd2 growth 11µM*.
Screening Cn1cc(-c2cc(=O)c3ccnc(NCc4ccc(F)cc4)c3o2)cn1 returned Pf Dd2 growth -21%[44.1 µM].
Screening CN(C)C[C@@H]1CN(c2ccccn2)C[C@H]1NC(=O)c1ccsc1 returned Pf Dd2 growth -23%.
For CC(C)(Oc1nn(CC2CCOCC2)c2ccccc12)C(=O)NCCc1ccccc1 the results were Pf Dd2 growth -9%[44.1 µM].
